HTT promoter inh – Primary qHTS for Identification of Small Molecule Inhibitors of Huntingtin Promoter Activity; HEK293 HTT promoter firefly luciferase reporter, 24 h; Potency, µM (doses to about 57.5 µM), for the others: top-dose activity change, negative = inhibition, hits mostly inhibitors; actives 0.93% (n = 48,000); AID 1508623, 2021; also: nearly all actives have a fitted effect of over 50% in size
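Luminescence was read after Dual-Glo reagent and a 10 min room-temperature incubation. Values were normalized to vehicle (0% activity) and zero RLU (-100% activity). Reporter HEK293 cells had been exposed to compounds (up to 57.5 uM final) for 24 h.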
HTT-AS act – Primary qHTS for Identification of Small Molecule Activators of Huntingtin-Antisense Promoter Activity; actives 0.24% (n = 48,000); Potency, µM (highest dose often 57.5 µM), inactives show top-dose activity change, positive = activation, usual class: activators; AID 1508624, 2021; HEK293 HTT-AS promoter firefly luciferase reporter, 24 h; response scale: percent change from vehicle, -100% = no light; also: nearly all actives have a fitted effect of over 55% in size
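Firefly luciferase readout (Dual-Glo, 10 min RT) after 24 h, 37 °C compound exposure (final up to 57.5 uM) of HEK293 reporter cells cultured 24 h beforehand; PTC124 at 50 uM final as control inhibitor; activity scaled vehicle 0%, zero RLU -100%.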
NTMT1 inh – Primary qHTS for Inhibitors of N-terminal methyltransferase 1 (NTMT1): MTaseGlo Assay | NTMT1 MTase-Glo SAH luminescence, purified enzyme | Potency, µM (titrated, usually from 114 µM), inactives show top-dose activity change, negative = inhibition, actives largely listed as inhibitors | actives 2.5% (n = 59,000) | N-terminal Xaa-Pro-Lys N-methyltransferase 1 (Homo sapiens), Q9BV86;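 also: plate controls were DMSO vehicle for no effect and no enzyme for full effect; nearly all actives have a fitted effect of over 65% in size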
Target sequence (Q9BV86 whole entry, looked up): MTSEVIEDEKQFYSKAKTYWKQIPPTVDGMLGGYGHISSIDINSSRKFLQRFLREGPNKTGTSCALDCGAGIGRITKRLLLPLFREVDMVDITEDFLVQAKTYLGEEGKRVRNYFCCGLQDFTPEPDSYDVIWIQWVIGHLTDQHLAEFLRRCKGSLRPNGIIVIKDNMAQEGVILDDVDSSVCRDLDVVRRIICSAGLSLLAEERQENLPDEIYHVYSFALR
Starred values were filed as active, the others as inactive; ? = inconclusive; · = not tested or not shown; ! = not confirmed by another sample; [ ] = another dose, or the depositor's remark. The full list was thinned out, with hits kept by preference. Calls follow the shape of the dose curve; as a rule, active = well fitted curve in the direction sought with a large enough effect; inconclusive = small, poorly fitted or top-dose-only effect, or another doubt; inactive = no such curve, though single readings can be large; an effect the other way counts as inactive or inconclusive. Potency is read from the fitted curve at half-maximal effect.

SMILES	HTT promoter inh	HTT-AS act	NTMT1 inh
CC(C)C[C@@H]1NC(=O)[C@@H](C(C)C)NC(=O)[C@@H]2CCCN2C(=O)[C@@H](CC(=O)O)NC(=O)[C@@H](Cc2c[nH]c3ccccc23)NC1=O	·	·	10%
Cc1cc(-c2cnn3c(NCC4CC(C)(O)C4)cc(Oc4cccnc4)nc23)ccc1C(=O)NC1CC1 (stereo not given)	·	·	9%[12.6 µM]
NC(Cc1ccc(Cl)cc1)C(=O)O (stereo not given)	-1%[0.739 µM]	-3%[0.74 µM]	19%[0.501 µM]
O=C(Nc1ccc(F)c(F)c1)c1cc(S(=O)(=O)NC2CCCCCC2)ccc1F	25µM*	-38%	1%
CC(C)=CCC[C@](C)(O)[C@H]1CC[C@]2(C)[C@@H]1[C@H](O)CC1[C@@]3(C)CC[C@H](O)C(C)(C)[C@@H]3[C@@H](O[C@@H]3O[C@H](CO)[C@@H](O)[C@H](O)[C@H]3O[C@@H]3O[C@H](CO)[C@@H](O)[C@H](O)[C@H]3O)C[C@]12C (stereo not given in full)	·	·	-5%[12.6 µM]
CCOC(=O)c1ccc(N2C(=O)c3[nH]nc(-c4ccccc4)c3C2c2cccs2)cc1 (stereo not given)	16µM*	-63%	-5%
Cc1nn(C)c2c1c(C(F)(F)F)cc(=O)n2CC(=O)N1CCN(c2ccccc2F)CC1	-2%	3%	?
S=P(N1CC1)(N1CC1)N1CC1	-5%	-7%	16µM*!
Cc1c(C(=O)OC2CCCCCC2)[nH]c2c1C(=O)CC(c1ccccc1)C2 (stereo not given)	?	-25%	4%
Cc1ccc(OCCn2c(CCNC(=O)c3ccco3)nc3ccccc32)cc1	·	·	2%
Cc1ccc(NC(=O)C(=O)NCc2ccco2)cc1	48%	5µM*	1%
COc1ccc(-c2nc3scc(CCNS(=O)(=O)c4ccc(Oc5ccccc5)cc4)n3n2)cc1	-30%	-32%	-4%
O=C(Nc1ccc(N2CCOCC2)c(C(=O)O)c1)c1ccc(Br)cc1	-2%	18%	89µM*
CC(=O)N1CCc2nc3sc(C(=O)c4ccc(F)cc4)c(N)c3c(C(F)(F)F)c2C1	?	-31%	-6%
Cc1cccc(C(=O)Nc2c(C(=O)NCc3ccc(Cl)cc3)sc3nc(C)cc(C)c23)c1	?	-50%	11%
O=C(/C=C/c1ccc(Cl)cc1)N1CCC2(CC1)CN(Cc1ccc(Cl)c(Cl)c1)C(=O)O2	·	·	11%
CCOc1ccc(CCNC(=O)c2cc3ccccc3n2C)cc1OCC	·	·	5%
Cc1c(-c2ccc(O)cc2)n(Cc2ccc(OCCN3CCCCCC3)cc2)c2ccc(O)cc12	?	-30%	?
COc1ccc(C2=C(C)C(=O)N(Cc3ccc(C(=O)Nc4ccc(F)cc4C)cc3)S2(=O)=O)cc1	10µM*	-49%	7%
CCN(CC)CCNC(=O)c1ccc2c(c1)sc1nc(-c3ccc(F)cc3)cn12	5%	?	?
CC(C)[C@H]1C(=O)N[C@@H](CCCN=C(N)N)C(=O)NCC(=O)N[C@@H](CC(=O)O)C(=O)N[C@H](Cc2ccccc2)C(=O)N1C	·	·	8%[57.5 µM]
O=C(Nc1ccn(Cc2c(F)cccc2C(F)(F)F)n1)c1c(F)cccc1F	·	·	19%[12.6 µM]
Fc1ccc(-c2csc3ncnc(NCc4ccc5c(c4)OCO5)c23)cc1	·	·	-15%
COc1ccc(C(=O)N(Cc2cc(OC)c(OC)c(OC)c2)c2ccccn2)cc1	?	-26%	?
Cc1ccc(-c2nc3scc(CCNS(=O)(=O)c4ccc(Oc5ccccc5)cc4)n3n2)cc1	20µM*	-84%	12%
SMILES	HTT promoter inh	HTT-AS act	NTMT1 inh
CCC(=O)N1CCc2cc(Br)cc(S(=O)(=O)N3CCCC(C(=O)Nc4cccc(C)c4C)C3)c21 (stereo not given)	-16%	-32%	3%
COc1cc(CN(C(=O)c2ccc(OC(C)C)cc2)c2ccccn2)cc(OC)c1OC	16µM*	-54%	16%
CCN1C(=O)c2ccccc2Sc2ccc(NC(=O)Nc3cc(C)cc(C)c3)cc21	20µM*	-46%	5%
Cc1cn(C2C[C@H](O)[C@@H](CO)O2)c(=O)[nH]c1=O (stereo not given in full)	·	·	11%
Cc1cccc(N2CCN(c3ncnc4c3cnn4-c3ccc(Cl)cc3)CC2C)c1 (stereo not given)	13%	-8%	-3%
CCc1ccc2nc(Nc3cc(Cc4ccccc4)nc(NC4CCC(O)CC4)n3)sc2c1 (stereo not given)	·	·	7%
COc1cc(OC)c(NS(=O)(=O)c2ccc3c(c2)NC(=O)CCS3)cc1Cl	28µM*	-49%	14%
CO[C@@H]1[C@@H](O)[C@H](O)[C@@H](n2c3c(Cl)cccc3c3c4c(c5c6cccc(Cl)c6[nH]c5c32)C(=O)NC4=O)O[C@H]1CO	·	·	-12%
O=C(NCCCN1CCCCC1)c1cc(Sc2ccc(Cl)cc2)nc2ccccc12	-25%	-26%	89µM*
COC(=O)c1c(C)oc2ccc(N(C(=O)Oc3ccccc3)S(=O)(=O)c3ccc(C(C)(C)C)cc3)cc12	?	-27%	12%
COc1cc(C(=O)Nc2ccccc2OCc2cc(=O)n3cc(C)sc3n2)cc(OC)c1OC	-10%	-4%	89µM*
CCOc1cc(CNC2CCCC2)cc(Cl)c1OCc1ccc(Cl)cc1	·	·	-11%[57.5 µM]
COC(=O)c1c(NC(=O)CCCOc2ccc(C)cc2)sc2c1C(C(=O)OC)CC2 (stereo not given)	-11%	-14%	18µM*
COC(=O)c1ccc(NC(=O)CN(CCc2ccccc2)S(=O)(=O)c2ccc(OC)cc2)cc1	?	-48%	?
CCOc1ccccc1NC(=O)N1CCN(C)c2ncccc21	-14%	-20%	89µM*
Cc1ccc2oc(-c3ccc(Cl)cc3)c(O)c(=O)c2c1	89%	2.5µM*	7%
COc1ccc(Br)cc1CC1C(=O)Nc2ccccc21 (stereo not given)	13µM*	-51%	25µM*
Cn1nnnc1SCCCNCc1cccc(OCc2ccccc2Cl)c1	-14%	-11%	?
Cc1cccc(-c2ccc(=O)n(CC(=O)NCCc3ccccc3)n2)c1	·	·	3%
COc1ccc(Cl)cc1NC(=O)CSc1nnc(C)n2c1cc1sccc12	2%	-2%	-8%
O=C(Nc1ccc(F)cc1F)N1CCN(c2ccc(Cl)c(Cl)c2)CC1	?	-28%	1%
O=C(c1cc2ccc3cccnc3c2[nH]1)N1CCCCC1	-50%	?	40µM*
COc1ccc(C(CC(=O)Nc2ccc(C)c(C)c2)N2Cc3ccccc3C2=O)cc1OC (stereo not given)	-23%	-36%	-9%
Nc1nc2c(cnn2CCCc2ccc(O)cc2)c2nc(-c3ccco3)nn12	·	·	-2%[57.5 µM]
C[C@@H](CO)Nc1cc2c(cc1[S+](=O)([O-])Nc1ccc(Cl)c(Cl)c1)CCC(=O)N2	·	·	-4%
CCOc1ccc(NC(=O)Cn2c(=O)oc3cc(S(=O)(=O)N4CCCCCC4)ccc32)cc1	?	-23%	19%
CCc1ccc(NC(=O)CSc2nnc3[nH]c(=O)cc(-c4ccccc4)n23)cc1	21%	34%	-5%
